What all share (settings): mRNA level, 48 h; actives raise or lower the signal
Read-out in test [1]: Cytochrome P450 (CYP2B6), CYP2B6 (gene 1555)
Nature of the test: LTEA_HepaRG_CYP2B6: Life Technologies and Expression Analysis (LTEA) Assay for Cytochrome P450 (CYP2B6) using HepaRG (AID 2283481). Put shortly: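 HepaRG cells plated 48 h, switched to serum-free induction medium, then dosed 48 h (8 points, half-log from 100 uM, 0.5% DMSO). RNA isolated; CYP2B6 expression measured by qRT-PCR; gain or loss fitted relative to DMSO.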

Read-out in test [2]: CYP2C8 (gene 1558)
Nature of the test: LTEA_HepaRG_CYP2C8: Life Technologies and Expression Analysis (LTEA) Assay for CYP2C8 using HepaRG (AID 2283483). Put shortly:
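CYP2C8 mRNA induction or loss, by qRT-PCR normalized to ACTB/GAPDH/POLR2A, is read in HepaRG cells after 48 h treatment. Concentrations run from 100 uM down in half-log dilutions, with 0.5% DMSO as vehicle and baseline.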

Read-out in test [3]: CYP2C9 (gene 1559)
Nature of the test: LTEA_HepaRG_CYP2C9: Life Technologies and Expression Analysis (LTEA) Assay for CYP2C9 using HepaRG (AID 2283484). Put shortly: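 Cells plated 48 h, switched to serum-free induction medium, then treated in duplicate for 48 h at eight concentrations (max 100 uM, 0.5% DMSO). RNA then analysed by qRT-PCR for CYP2C9; curves fitted in both directions relative to DMSO.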

Read-out in test [4]: CYP2E1 (gene 1571)
Put plainly: LTEA_HepaRG_CYP2E1: Life Technologies and Expression Analysis (LTEA) Assay for CYP2E1 using HepaRG (AID 2283485). Put shortly:
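Differentiated HepaRG cells were treated in duplicate for 48 h with chemicals in 0.5% DMSO, from 100 uM downward in half-log dilutions. RNA was then analysed by qRT-PCR for CYP2E1 induction or loss.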

Read-out in test [5]: CYP4A11 (gene 1579)
Put plainly: LTEA_HepaRG_CYP4A11: Life Technologies and Expression Analysis (LTEA) Assay for CYP4A11 using HepaRG (AID 2283486). The gist of the method: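 HepaRG, 48 h chem exposure, 8 conc (100 uM top, half-log), 0.5% DMSO vehicle; qRT-PCR readout, housekeeping-gene normalized; bidirectional curve fit vs DMSO baseline.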

Read-out in test [6]: Cytochrome P450 3A4 (Homo sapiens) (UniProt P08684)
Nature of the test: LTEA_HepaRG_CYP3A4: Life Technologies and Expression Analysis (LTEA) Assay for CYP3A4 using HepaRG (AID 2283487). The gist of the method: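 Differentiated HepaRG cells in serum-free induction medium exposed in duplicate for 48 h to 8 half-log concentrations up to 100 uM in 0.5% DMSO. CYP3A4 mRNA measured by qRT-PCR normalized to ACTB, GAPDH and POLR2A; bidirectional fit versus DMSO.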

Read-out in test [7]: DNA damage-inducible transcript 3 (DDIT3), DDIT3 (gene 1649)
Put plainly: LTEA_HepaRG_DDIT3: Life Technologies and Expression Analysis (LTEA) Assay for DNA damage-inducible transcript 3 (DDIT3) using HepaRG (AID 2283488). Put shortly:
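Changes in DDIT3 transcript, in either direction relative to 0.5% DMSO vehicle, were quantified by TaqMan qRT-PCR after 48 h chemical exposure of HepaRG cells at 8 concentrations, maximum 100 uM.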

Read-out in test [8]: Pro-epidermal growth factor (Homo sapiens) (UniProt P01133)
Nature of the test: LTEA_HepaRG_EGF: Life Technologies and Expression Analysis (LTEA) Assay for Epidermal growth factor (EGF) using HepaRG (AID 2283489). Put shortly: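 HepaRG, 48 h dosing, 100 uM top, half-log x8, 0.5% DMSO. Readout: TaqMan qRT-PCR (Fluidigm array), housekeeping-normalized. Gain or loss of signal fit vs DMSO.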

Read-out in test [9]: Early growth response protein 1 (EGR1) transcription factor, EGR1 (gene 1958)
Nature of the test: LTEA_HepaRG_EGR1: Life Technologies and Expression Analysis (LTEA) Assay for Early growth response protein 1 (EGR1) transcription factor using HepaRG (AID 2283490). Put shortly:
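Read-out is EGR1 mRNA level by qRT-PCR, normalized to three housekeeping genes and analysed for gain or loss of signal against 0.5% DMSO. Source cells: human HepaRG, treated 48 h at up to 100 uM in half-log dilutions.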

Read-out in test [10]: Ezrin (EZR), EZR (gene 7430)
Put plainly: LTEA_HepaRG_EZR: Life Technologies and Expression Analysis (LTEA) Assay for Ezrin (EZR) using HepaRG (AID 2283491). Put shortly: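 Differentiated human HepaRG cells, 48 h after plating, were exposed in serum-free induction medium for 48 hours to eight half-log concentrations up to 100 uM in 0.5% DMSO. EZR mRNA was measured by TaqMan qRT-PCR, normalized to ACTB, GAPDH and POLR2A, and fitted bidirectionally against DMSO.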

Read-out in test [11]: Cytochrome P450 3A7 (Homo sapiens) (UniProt P24462)
Nature of the test: LTEA_HepaRG_CYP3A7: Life Technologies and Expression Analysis (LTEA) Assay for CYP3A7 using HepaRG (AID 2283492). The gist of the method: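 Human HepaRG liver cells, 48 h post-plating, switched to serum-free induction medium and exposed in duplicate for 48 h. Dosing: 100 uM top, half-log dilutions, 8 points, 0.5% DMSO vehicle. Read-out: CYP3A7 mRNA, gain or loss fitted against DMSO baseline.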

Read-out in test [12]: CYP3A5 (gene 1577)
Put plainly: LTEA_HepaRG_CYP3A5: Life Technologies and Expression Analysis (LTEA) Assay for CYP3A5 using HepaRG (AID 2283493). The gist of the method:
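mRNA induction or loss of CYP3A5 assessed in HepaRG after 48 h dosing, 100 uM top concentration, duplicate wells; TaqMan qRT-PCR with ACTB, GAPDH, POLR2A normalization; 0.5% DMSO as negative control.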

Read-out in test [13]: Fatty Acid-Binding Protein 1 (FABP1), FABP1 (gene 2168)
Put plainly: LTEA_HepaRG_FABP1: Life Technologies and Expression Analysis (LTEA) Assay for Fatty Acid-Binding Protein 1 (FABP1) using HepaRG (AID 2283494). Put shortly: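 HepaRG, 48 h post-plating switched to serum-free induction medium, then dosed 48 h (duplicate, 8 pts, ≤100 uM, 0.5% DMSO). RNA → Fluidigm TaqMan qRT-PCR, FABP1 normed to ACTB/GAPDH/POLR2A. Bidirectional curve fit vs DMSO.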

Read-out in test [14]: Cytochrome P450 4A22 (Homo sapiens) (UniProt Q5TCH4)
Put plainly: LTEA_HepaRG_CYP4A22: Life Technologies and Expression Analysis (LTEA) Assay for Cytochrome P450 4A22 (CYP4A22) using HepaRG (AID 2283495). Put shortly:
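Readout is CYP4A22 transcript induction or loss, quantified by qRT-PCR and normalized to ACTB, GAPDH and POLR2A. Human HepaRG cells receive test chemicals for 48 h at eight half-log concentrations from 100 uM in 0.5% DMSO.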

Read-out in test [15]: Cytochrome P450 7A1 (Homo sapiens) (UniProt P22680)
Put plainly: LTEA_HepaRG_CYP7A1: Life Technologies and Expression Analysis (LTEA) Assay for Cytochrome P450 7A1 (CYP7A1) using HepaRG (AID 2283496). The gist of the method:
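Gene expression endpoint in human HepaRG liver cells treated for 48 h with test chemicals (up to 100 uM, 0.5% DMSO). Values come from bidirectional concentration-response fitting versus DMSO.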

Read-out in test [16]: Glutathione S-Transferase (GSTA2), GSTA2 (gene 2939)
Put plainly: LTEA_HepaRG_GSTA2: Life Technologies and Expression Analysis (LTEA) Assay for Glutathione S-Transferase (GSTA2) using HepaRG (AID 2283497). The gist of the method:
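HepaRG, 48 h dosing, 8-pt half-log CRC from 100 uM, 0.5% DMSO vehicle, n=2; RNA → Fluidigm TaqMan qRT-PCR; GSTA2 vs ACTB/GAPDH/POLR2A; gain/loss fit vs DMSO.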

Read-out in test [17]: Glutamate-cysteine ligase catalytic (GCLC), GCLC (gene 2729)
Nature of the test: LTEA_HepaRG_GCLC: Life Technologies and Expression Analysis (LTEA) Assay for Glutamate-cysteine ligase catalytic (GCLC) using HepaRG (AID 2283498). Put shortly:
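Read-out is GCLC transcript level by Fluidigm-based TaqMan qRT-PCR, normalized to three housekeeping genes and fitted in both directions relative to 0.5% DMSO. Human HepaRG cells received chemicals for 48 h, up to 100 uM.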

Read-out in test [18]: growth arrest and DNA damage 45 (GADD45G), GADD45G (gene 10912)
Nature of the test: LTEA_HepaRG_GADD45G: Life Technologies and Expression Analysis (LTEA) Assay for growth arrest and DNA damage 45 (GADD45G) using HepaRG (AID 2283499). The gist of the method: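 Gain or loss of GADD45G mRNA, quantified by TaqMan qRT-PCR against three housekeeping genes, is fitted in both directions relative to 0.5% DMSO. Human HepaRG cultures receive test chemical for 48 h at up to 100 uM.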

Read-out in test [19]: Glutamate-cysteine ligase regulatory (GCLM), GCLM (gene 2730)
Put plainly: LTEA_HepaRG_GCLM: Life Technologies and Expression Analysis (LTEA) Assay for Glutamate-cysteine ligase regulatory (GCLM) using HepaRG (AID 2283500). Put shortly: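 Human liver HepaRG cultures receive test chemicals for 48 hours at up to 100 uM in 0.5% DMSO. GCLM expression is measured by qRT-PCR and analysed for increases or decreases against vehicle.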

Read-out in test [20]: Cytochrome P450 2C19 (Homo sapiens) (UniProt P33261)
Put plainly: LTEA_HepaRG_CYP2C19: Life Technologies and Expression Analysis (LTEA) Assay for CYP2C19 using HepaRG (AID 2283482). The gist of the method: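 Transcript levels of CYP2C19 were quantified by qRT-PCR after HepaRG cells were treated for 48 hours with test chemicals up to 100 uM (eight half-log concentrations, 0.5% DMSO vehicle). Gain or loss of signal was fitted relative to DMSO.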

Calls of active or inactive are those of the source. The calls were made as follows: active = hit-call score of the fitted dose curve at least 0.9, where 1 is the maximum; inactive = score below 0.9.

Cytochrome P450 3A7 (Homo sapiens), sequence (P24462 whole entry, looked up): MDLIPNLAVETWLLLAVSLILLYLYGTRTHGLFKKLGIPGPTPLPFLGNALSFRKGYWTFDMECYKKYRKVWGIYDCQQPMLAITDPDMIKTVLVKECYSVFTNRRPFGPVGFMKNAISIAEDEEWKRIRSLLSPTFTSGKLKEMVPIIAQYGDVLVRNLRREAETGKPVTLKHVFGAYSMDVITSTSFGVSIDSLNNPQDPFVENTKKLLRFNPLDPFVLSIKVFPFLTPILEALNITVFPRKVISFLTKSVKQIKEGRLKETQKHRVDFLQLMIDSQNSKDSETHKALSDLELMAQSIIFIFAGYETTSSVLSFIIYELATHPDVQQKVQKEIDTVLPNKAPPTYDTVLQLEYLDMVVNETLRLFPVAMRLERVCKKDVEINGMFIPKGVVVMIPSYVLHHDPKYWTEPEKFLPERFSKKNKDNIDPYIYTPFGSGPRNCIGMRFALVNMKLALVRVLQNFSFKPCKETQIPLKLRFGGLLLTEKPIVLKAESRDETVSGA
Cytochrome P450 2C19 (Homo sapiens), sequence (P33261 whole entry, looked up): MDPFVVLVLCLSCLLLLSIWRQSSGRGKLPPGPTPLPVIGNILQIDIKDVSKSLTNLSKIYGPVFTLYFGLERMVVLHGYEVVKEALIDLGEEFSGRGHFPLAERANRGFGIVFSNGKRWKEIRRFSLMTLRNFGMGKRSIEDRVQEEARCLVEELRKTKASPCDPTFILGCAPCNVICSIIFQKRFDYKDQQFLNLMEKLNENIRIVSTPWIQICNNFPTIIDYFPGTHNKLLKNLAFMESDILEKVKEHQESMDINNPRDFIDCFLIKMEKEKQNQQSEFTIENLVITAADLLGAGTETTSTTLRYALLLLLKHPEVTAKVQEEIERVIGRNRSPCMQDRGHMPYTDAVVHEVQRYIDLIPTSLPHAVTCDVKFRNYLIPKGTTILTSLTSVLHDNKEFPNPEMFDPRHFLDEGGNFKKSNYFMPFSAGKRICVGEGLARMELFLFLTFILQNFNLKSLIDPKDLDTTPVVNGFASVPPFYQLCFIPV
Cytochrome P450 3A4 (Homo sapiens), sequence (P08684 whole entry, looked up): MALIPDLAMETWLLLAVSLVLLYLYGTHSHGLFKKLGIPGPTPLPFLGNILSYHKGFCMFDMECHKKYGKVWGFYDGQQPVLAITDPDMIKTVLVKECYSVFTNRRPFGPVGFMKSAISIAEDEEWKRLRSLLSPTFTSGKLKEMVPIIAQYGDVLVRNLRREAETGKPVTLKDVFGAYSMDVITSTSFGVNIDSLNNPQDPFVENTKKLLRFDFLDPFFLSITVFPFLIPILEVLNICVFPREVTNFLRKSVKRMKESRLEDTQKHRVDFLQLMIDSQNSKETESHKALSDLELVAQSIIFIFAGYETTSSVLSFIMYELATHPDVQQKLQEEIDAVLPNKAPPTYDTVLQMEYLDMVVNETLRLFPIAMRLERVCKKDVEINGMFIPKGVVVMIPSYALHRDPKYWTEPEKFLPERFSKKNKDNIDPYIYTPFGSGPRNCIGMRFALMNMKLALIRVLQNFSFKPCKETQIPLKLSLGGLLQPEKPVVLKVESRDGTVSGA

In the case of `CN(C)C(=S)SSC(=S)N(C)C`, the AC50 in test [1] is 50 µM (active). Further, the call in test [2], in test [3], in test [4], in test [5], in test [6] and in [7] was inactive. Further, the molecule was classed as inactive in [8], in [9], in [10], in test [11], in [12] and in test [13]. For the same molecule, the molecule was classed as inactive in [14], in test [15], in [16], in [17], in test [18] and in [19].
For the molecule `CCOC(=O)CC(SP(=S)(OC)OC)C(=O)OCC` (stereo not drawn), the AC50 in test [1] was 50 µM (active). The result in test [20], in test [2], in test [3], in test [4], in test [5] and in test [6] was inactive. Also, the outcome in [7], in test [8], in test [9], in test [11], in test [12] and in test [13] was inactive. In addition, the molecule was classed as inactive in test [14], in [15], in test [17], in [18] and in test [19].
Turning to `CCNc1nc(Cl)nc(NCC)n1`, in test [1], the AC50 was 11.3 µM (active). For the same molecule, the outcome in test [20], in test [2], in test [3], in [4], in test [5] and in test [6] was inactive. For the same molecule, the call in test [7], in test [8], in test [9], in [11], in test [12] and in test [13] was inactive. Further, the molecule was classed as inactive in [14], in test [15], in [17], in test [18] and in test [19].
With `CC(C)(C)c1ccc(CSc2cnn(C(C)(C)C)c(=O)c2Cl)cc1`, the AC50 in test [1] was 1.54 µM (active); in test [20] it was 28 µM (active); in test [2] it was 22.5 µM (active); in test [3], 13.4 µM (active); in test [4] it was 1.48 µM (active); in test [5], 1.75 µM (active). For the same molecule, the concentration at half-maximal activity (AC50) in test [6] is 1.56 µM (active); in [7], 2.06 µM (active); in test [9] it was 1.12 µM (active); in test [11], 1.05 µM (active); in test [12], 2.11 µM (active); in test [13] it was 2.8 µM (active). Besides, the AC50 was 1.74 µM (active) in test [14], 26.1 µM (active) in test [15], 2.07 µM (active) in test [18] and 4.86 µM (active) in [19]. Also, the result in test [8] and in test [17] was inactive.

A word on the AC50: it is the concentration giving half of the maximal activity seen.
